Read-out in experiment [1]: Vascular endothelial growth factor receptor 2 (Homo sapiens) (UniProt P35968)
In words: BSK_4H_VEGFRII: BioMAP Diversity Plus: 4H Assay for Vascular endothelial growth factor receptor 2 (VEGFR2) Biomarker Activity (AID 2283031).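 For AC50: cell-surface VEGFR2 protein level quantified by ELISA.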 Particulars: primary human endothelial cells (HUVEC); actives raise or lower the signal. The method in brief: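 HUVEC (human primary), 4H system; 24 h post-dose; VEGFRII by ELISA; bidirectional curve fit vs DMSO baseline; gain or loss of signal scored.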

Read-out in experiment [2]: Human Leukocyte Antigen - DR isotype (HLADR), HLA-DRA (gene 3122)
In words: BSK_BE3C_HLADR: BioMAP Diversity Plus: BE3C Assay for Human Leukocyte Antigen - DR isotype (HLADR) Biomarker Activity (AID 2283032). To be noted: primary human bronchial epithelial cells; actives raise or lower the signal. The method in brief:
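BioMAP BE3C format: human bronchial epithelium, 24 h compound treatment, ELISA detection of HLA-DR, with bidirectional analysis relative to DMSO.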

Read-out in experiment [3]: Vascular cell adhesion molecule 1 (VCAM1), VCAM1 (gene 7412)
In words: BSK_4H_VCAM1: BioMAP Diversity Plus: 4H Assay for Vascular cell adhesion molecule 1 (VCAM1) Biomarker Activity (AID 2283033).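 For outcome: cell-surface VCAM-1 protein measured by ELISA.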 Particulars: primary human endothelial cells (HUVEC); actives raise or lower the signal. A digest of the protocol: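 In this human endothelial (HUVEC) system, biomarker ELISA was run 24 h after compound addition, and total protein in parallel wells was assessed by SRB at 560 nm; DMSO served as negative control.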

Read-out in experiment [4]: Interferon-gamma inducible Protein 10 (IP10), CXCL10 (gene 3627)
The experiment can be described thus: BSK_BE3C_IP10: BioMAP Diversity Plus: BE3C Assay for Interferon-gamma inducible Protein 10 (IP10) Biomarker Activity (AID 2283034). Particulars: primary human bronchial epithelial cells; actives raise or lower the signal. The method in brief:
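BE3C cells (human bronchial epithelial, primary); 24 h exposure; ELISA for IP-10; DMSO-referenced bidirectional fit.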

Read-out in experiment [5]: Monokine induced gamma interferon (MIG), CXCL9 (gene 4283)
In words: BSK_BE3C_MIG: BioMAP Diversity Plus: BE3C Assay for Monokine induced gamma interferon (MIG) Biomarker Activity (AID 2283035).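 Note: MIG protein measured by ELISA in BE3C cultures after 24 h of dosing.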 Particulars: primary human bronchial epithelial cells; actives raise or lower the signal. A digest of the protocol:
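ELISA quantified MIG after 24 h exposure of primary bronchial epithelial cultures, analysed in both directions relative to DMSO. Cytotoxicity tracked in parallel cultures by sulforhodamine B staining.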

Read-out in experiment [6]: Transforming growth factor beta 1 (TGFb1), TGFB1 (gene 7040)
In words: BSK_BE3C_TGFb1: BioMAP Diversity Plus: BE3C Assay for Transforming growth factor beta 1 (TGFb1) Biomarker Activity (AID 2283036;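 note: TGF-b1 protein level measured by ELISA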). Particulars: primary human bronchial epithelial cells; actives raise or lower the signal. A digest of the protocol: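 TGF-b1 measured via ELISA, 24 h after chemical dosing of human bronchial epithelial cells (BE3C). Overt cytotoxicity assessed in parallel by SRB (0.1%, TCA-fixed, 560 nm); analysis bidirectional relative to DMSO.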

Read-out in experiment [7]: Plasminogen activator inhibitor-1 (PAI1), SERPINE1 (gene 5054)
The experiment can be described thus: BSK_BE3C_PAI1: BioMAP Diversity Plus: BE3C Assay for Plasminogen activator inhibitor-1 (PAI1) Biomarker Activity (AID 2283037). Particulars: primary human bronchial epithelial cells; actives raise or lower the signal. A digest of the protocol:
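In this multiplexed primary-cell system, bronchial epithelial cells receive test chemical and are sampled at 24 h. PAI-1 is read by ELISA, with DMSO serving as negative control for bidirectional fitting.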

Read-out in experiment [8]: Urokinase-type plasminogen activator receptor (uPAR), PLAUR (gene 5329)
In words: BSK_BE3C_uPAR: BioMAP Diversity Plus: BE3C Assay for Urokinase-type plasminogen activator receptor (uPAR) Biomarker Activity (AID 2283039).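 Note: uPAR protein level measured by ELISA on the cells; cells exposed to compound for one day before measurement.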 Particulars: primary human bronchial epithelial cells; actives raise or lower the signal. The method in brief:
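Chemically treated human bronchial epithelial cells (lung primary) are assayed for uPAR by ELISA after 24 h, with data fitted in both directions using DMSO as negative control.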

Read-out in experiment [9]: Interleukin-6 (IL6), IL6 (gene 3569)
In words: BSK_CASM3C_IL6: BioMAP Diversity Plus: CASM3C Assay for Interleukin-6 (IL6) Biomarker Activity for (AID 2283040). Particulars: primary human coronary artery smooth muscle cells; actives raise or lower the signal.

Read-out in experiment [10]: urokinase plasminogen activator (uPA), PLAU (gene 5328)
The experiment can be described thus: BSK_BE3C_uPA: BioMAP Diversity Plus: BE3C Assay for urokinase plasminogen activator (uPA) Biomarker Activity (AID 2283038).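 Note: uPA protein level quantified by ELISA in cell cultures; uPA read one day after compound addition.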 To be noted: primary human bronchial epithelial cells; actives raise or lower the signal. The method in brief:
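ELISA read-out of uPA in human lung primary bronchial epithelial cultures, 24 h post-dosing. Gain or loss of signal fitted bidirectionally relative to DMSO baseline; cytotoxicity checked in parallel cultures via SRB total protein stain.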

More than one record can exist for a structure, and the calls need not agree. Active and inactive are the calls of the source. Rule for the calls: active = hit-call score of the fitted dose curve at least 0.9, where 1 is the maximum; inactive = score below 0.9.

What is called AC50 is the concentration at which the activity in the assay is half-maximal. `C[C@]12C=CC(=O)C=C1CC[C@H]1[C@@H]3C[C@@H](O)[C@](O)(C(=O)CO)[C@@]3(C)C[C@H](O)[C@@]12F`: the outcome in experiment [1], in experiment [2], in experiment [3], in [4], in experiment [5] and in experiment [6] was inactive. The result in [7] and in experiment [8] was inactive. The concentration at half-maximal activity (AC50) in experiment [9] was 0.356 µM (active).

`c1ccc(C(O[C@@H]2CCCN(CCc3ccc4c(c3)OCO4)C2)c2ccccc2)cc1`: the outcome in [1], in experiment [4], in experiment [5], in experiment [7], in experiment [10] and in experiment [8] was inactive. Besides, in experiment [9], the outcome was inactive. In addition, the figures for the AC50 in [2] and in [3] were 20 µM (active) and 26.9 µM (active), respectively.

As for `CNC(C)=O`, the outcome in experiment [1], in [2], in [3], in [4], in experiment [5] and in [6] was inactive. Also, the result in experiment [7], in experiment [10], in experiment [8] and in [9] was inactive.

With `CCOC(N)=O`, the result in [1], in experiment [2], in experiment [3], in [4], in experiment [5] and in [6] was inactive. Moreover, the result in experiment [7], in experiment [10], in experiment [8] and in experiment [9] was inactive.

For the compound `CCCCCCCCCCCCCCO`, the AC50 is 32.6 µM (active) in experiment [1] and 34.2 µM (active) in experiment [3]. The outcome in experiment [2], in experiment [4], in [5], in experiment [6], in experiment [7] and in [8] was inactive. Besides, the result in [9] was inactive.

Regarding `CC(=O)c1ccccc1`, the result in [1], in experiment [2], in [3], in [4], in experiment [5] and in experiment [7] was inactive. Moreover, the result in experiment [10], in experiment [8] and in experiment [9] was inactive.

For `COc1cc2c(c(OC)c1OC)-c1ccc(OC)c(=O)cc1[C@@H](NC(C)=O)CC2`, the result in experiment [1], in experiment [3], in experiment [4], in experiment [5], in [6] and in experiment [8] was inactive. Further, the AC50 is 0.47 µM (active) in experiment [2], 0.148 µM (active) in experiment [7] and 0.148 µM (active) in experiment [9].

As for `O=C(Cl)C(F)(F)C(F)(F)C(F)(F)C(=O)Cl`, the result in experiment [1], in [2], in experiment [3], in [4], in [5] and in experiment [7] was inactive. Besides, the outcome in experiment [10], in experiment [8] and in experiment [9] was inactive. For the same compound, the AC50 in [7] was 12.2 µM (active).

For `COCc1nnc(-c2ccc[n+]([O-])c2)n1-c1c(Cl)c(Cl)cc2[nH]c(=O)c(=O)[nH]c12`, the result in experiment [1], in [2], in experiment [3], in experiment [4], in experiment [5] and in [7] was inactive. Moreover, the outcome in experiment [10], in experiment [8] and in [9] was inactive.

Turning to `O=C(O)c1cccc(C[C@@H]2COc3ccc(OCc4nc5cc(F)ccc5s4)cc3[C@@H]2O)c1`, the outcome in [1], in [2], in experiment [3], in experiment [4], in [5] and in [7] was inactive. In addition, the result in [10], in experiment [8] and in experiment [9] was inactive.

Consider `NC(=O)N(O)[C@@H]1COc2cc(OCc3ccccc3)ccc21`, for which the outcome in experiment [1], in experiment [2], in [3], in [4], in experiment [5] and in [7] was inactive. The result in [10], in [8] and in experiment [9] was inactive.

For the compound `CCCCOC(=O)c1ccccc1`, the outcome in experiment [2], in experiment [3], in experiment [4], in experiment [5], in experiment [6] and in experiment [7] was inactive. Also, the outcome in experiment [8] and in experiment [9] was inactive.

Regarding `NNC(=O)c1ccncc1`, the outcome in experiment [1], in experiment [2], in experiment [3], in [4], in [5] and in experiment [7] was inactive. In addition, the outcome in experiment [10], in experiment [8] and in experiment [9] was inactive.

Regarding `CC(C)CC(C)O` (stereo not given), the result in experiment [2], in experiment [3], in [4], in experiment [5], in [6] and in experiment [7] was inactive. For the same compound, the outcome in experiment [10], in experiment [8] and in [9] was inactive.

For the compound `Cc1nc(-c2ccccn2)ncc1C(=O)Nn1cc(C)c2cc(F)ccc21`, the result in experiment [2], in experiment [3], in [4], in experiment [5], in [6] and in experiment [7] was inactive. The result in [10], in [8] and in experiment [9] was inactive.

Turning to `OC(CCl)CCl`, the result in experiment [1], in [2], in experiment [3], in experiment [4], in [5] and in experiment [7] was inactive. The outcome in [8] and in [9] was inactive.

Turning to `O=c1[nH]cnc2c1ncn2[C@H]1CC[C@@H](CO)O1`, the outcome in experiment [2], in experiment [3], in experiment [4], in experiment [5], in [6] and in [7] was inactive. Moreover, the outcome in experiment [8] and in [9] was inactive.

Take `CC(C)c1nnc2ccc(-c3ocnc3-c3cc(F)ccc3F)cn12`: the result in [1], in [2], in experiment [3], in experiment [4], in experiment [5] and in [7] was inactive. Moreover, the outcome in experiment [10] and in [8] was inactive. Also, the AC50 in experiment [9] was 0.552 µM (active).

Turning to `C[Si](C)(C)C(F)(F)C(F)(F)C(F)(F)F`, the outcome in [1], in [2], in [3], in [4], in experiment [5] and in experiment [7] was inactive. Also, the result in [8] and in [9] was inactive.

The values above are taken from PubChem BioAssay (EPA / NIEHS).
